“And” between values parts separate entries of the source, which are not always exact repeats. Equal values may be shown once. The whole screen tested about 5,500 compounds, of which about 2,000 (36%) were called active. Not shown: some 18% with an inconclusive outcome. Rule as the data show it: active = normalized growth mostly below about 0.91 (no sharp cut-off); inconclusive = no clear call, values can overlap the other calls; inactive = mostly above about 0.92. This is one part of the list.
Test: chemical genetic growth profiling, strain panel (AID 1159580);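 also: tested at 20 µM; growth read once vehicle control cultures reached saturation at 30 °C; 1 = growth at the plate median or of vehicle wells; lower values mean less growth of the strain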
Conditions: S. cerevisiae deletion strains, growth OD

Measured: normalized growth

COc1ccc([C@H]2Oc3cc(OC)cc(OC)c3C[C@H]2O)cc1
inactive: locus YAL013W, strain DEP1, active compounds read low 1.01 | locus YAL021C, strain ccr4, active compounds read low 1 | locus YAL026C, strain drs2, active compounds read low 0.995 | locus YAL030W, strain snc1, active compounds read low 0.993 | locus YBL061C, strain skt5, active compounds read low 0.997 | locus YBR009C, strain hhf1, active compounds read low 1.01 | locus YBR021W, strain FUR4, active compounds read low 1.06 | locus YBR023C, strain chs3, active compounds read low 1 | locus YBR171W, strain sec66, active compounds read low 0.98 | locus YBR229C, strain ROT2, active compounds read low 1 | locus YBR231C, strain swc5, active compounds read low 1.01 | locus YBR279W, strain paf1, active compounds read low 0.994 | locus YCL011C, strain gbp2, active compounds read low 0.997 | locus YCL016C, strain dcc1, active compounds read low 1 | locus YCL029C, strain bik1, active compounds read low 1.01 | locus YCL061C, strain MRC1, active compounds read low 0.987 | locus YCL069W, strain vba3, active compounds read low 0.996 | locus YCR088W, strain abp1, active compounds read low 0.999 | locus YDL005C, strain med2, active compounds read low 0.996 | locus YDL035C, strain GPR1, active compounds read low 1.05 | locus YDL040C, strain nat1, active compounds read low 1 | locus YDL074C, strain BRE1, active compounds read low 1.12 | locus YDL101C, strain DUN1, active compounds read low 1.01 | locus YDL185W, strain tfp1, active compounds read low 1.01 | locus YDL192W, strain arf1, active compounds read low 1 | locus YDR001C, strain nth1, active compounds read low 0.998 | locus YDR069C, strain doa4, active compounds read low 1.01 | locus YDR101C, strain arx1, active compounds read low 0.983 | locus YDR137W, strain rgp1, active compounds read low 0.867 | locus YDR159W, strain sac3, active compounds read low 0.998 | locus YDR162C, strain NBP2, active compounds read low 1.03 | locus YDR195W, strain ref2 1.05 | locus YDR297W, strain sur2, active compounds read low 1 | locus YDR318W, strain mcm21, active compounds read low 1 | locus YDR334W, strain swr1, active compounds read low 1.01 | locus YDR335W, strain msn5, active compounds read low 1 | locus YDR388W, active compounds read low 1.01 | locus YDR392W, strain spt3, active compounds read low 0.948 | locus YDR502C, strain sam2, active compounds read low 1.01 | locus YEL003W, strain gim4, active compounds read low 0.996 | locus YEL037C, strain rad23, active compounds read low 0.989 | locus YEL061C, strain CIN8 (second series), active compounds read low 1 | locus YEL061C, strain CIN8, active compounds read low 1.02 | locus YER015W, strain faa2, active compounds read low 1 | locus YER016W, strain bim1, active compounds read low 0.994 | locus YER110C, active compounds read low 0.987 | locus YER111C, strain swi4, active compounds read low 0.998 | locus YER155C, strain BEM2 (second series), active compounds read low 1.01 | locus YER155C, strain BEM2, active compounds read low 1 | locus YER167W, strain BCK2, active compounds read low 1 | locus YFR010W, strain ubp6, active compounds read low 1.01 | locus YGL078C, strain dbp3, active compounds read low 1.02 | locus YGL086W, strain mad1, active compounds read low 0.999 | locus YGL167C, strain pmr1, active compounds read low 0.989 | locus YGL173C, strain kem1, active compounds read low 1 | locus YGL227W, strain vid30, active compounds read low 1 | locus YGL240W, strain doc1, active compounds read low 1.01 | locus YGL248W, strain PDE1, active compounds read low 1.05 | locus YGL253W, strain hxk2, active compounds read low 0.996 | locus YGR135W, strain pre9, active compounds read low 1.07 | locus YGR252W, strain gcn5, active compounds read low 1.08 | locus YHR013C, strain ard1, active compounds read low 1.05 | locus YHR027C, strain rpn1, active compounds read low 0.992 | locus YHR030C, strain SLT2, active compounds read low 0.985 | locus YHR079C, strain IRE1 (second series), active compounds read low 1.02 | locus YHR079C, strain IRE1, active compounds read low 0.994 | locus YHR094C, strain hxt1, active compounds read low 1.01 | locus YHR129C, strain ARP1, active compounds read low 1.02 | locus YHR142W, strain chs7, active compounds read low 0.981 | locus YHR200W, strain rpn10, active compounds read low 1.03 | locus YIL066C, strain RNR3, active compounds read low 1.02 | locus YIL073C, strain SPO22, active compounds read low 1.07 | locus YIL125W, strain kgd1, active compounds read low 1 | locus YIR030C, strain dcg1, active compounds read low 0.99 | locus YJL092W, strain hpr5, active compounds read low 0.997 | locus YJL095W, strain BCK1 (second series), active compounds read low 1 | locus YJL095W, strain BCK1, active compounds read low 1.04 and 1 | locus YJL115W, strain asf1, active compounds read low 1.01 | locus YJL129C, strain trk1, active compounds read low 1.04 | locus YJL134W, strain LCB3, active compounds read low 1 | locus YJL154C, strain vps35, active compounds read low 0.989 | locus YJL164C, strain tpk1, active compounds read low 1.01 | locus YJL166W, strain qcr8, active compounds read low 0.994 | locus YJL168C, strain set2, active compounds read low 1 | locus YJL187C, strain SWE1 (second series), active compounds read low 1.03 | locus YJL187C, strain SWE1, active compounds read low 1 | locus YJR043C, strain POL32, active compounds read low 1.08 | locus YJR066W, strain TOR1, active compounds read low 0.938 | locus YKL009W, strain mrt4, active compounds read low 1.03 | locus YKL068W, active compounds read low 1 | locus YKL085W, strain MDH1 (second series), active compounds read low 0.99 | locus YKL085W, strain MDH1, active compounds read low 0.99 | locus YKL160W, strain elf1, active compounds read low 0.994 | locus YKL190W, strain CNB1, active compounds read low 1.02 | locus YKR001C, strain vps1, active compounds read low 0.99 | locus YKR026C, strain gcn3, active compounds read low 0.999 | locus YKR091W, strain srl3, active compounds read low 1 | locus YLL001W, strain dnm1, active compounds read low 0.988 | locus YLL026W, active compounds read low 1 | locus YLL041C, strain sdh2, active compounds read low 0.985 | locus YLR027C, strain aat2, active compounds read low 0.997 | locus YLR039C, strain RIC1, active compounds read low 1.1 | locus YLR058C, strain SHM2, active compounds read low 1.01 | locus YLR102C, strain apc9, active compounds read low 0.997 | locus YLR113W, strain HOG1, active compounds read low 0.983 | locus YLR221C, strain rsa3, active compounds read low 1 | locus YLR258W, strain gsy2, active compounds read low 0.995 | locus YLR262C, strain YPT6 (second series), active compounds read low 0.914 | locus YLR268W, strain sec22, active compounds read low 1.01 | locus YLR320W, strain mms22, active compounds read low 0.999 | locus YLR342W, strain FKS1 (second series), active compounds read low 0.997 | locus YLR342W, strain FKS1, active compounds read low 0.994 | locus YLR357W, strain rsc2, active compounds read low 1.07 | locus YLR370C, strain arc18, active compounds read low 0.99 | locus YLR371W, strain rom2, active compounds read low 1.04 | locus YLR384C, strain iki3, active compounds read low 0.994 | locus YLR418C, strain cdc73, active compounds read low 1.06 | locus YML016C, strain PPZ1, active compounds read low 0.998 | locus YML032C, strain rad52, active compounds read low 1.01 | locus YML120C, strain ndi1, active compounds read low 1.01 | locus YML124C, strain tub3, active compounds read low 1 | locus YMR058W, strain fet3, active compounds read low 0.997 | locus YMR078C, strain ctf18, active compounds read low 1.01 | locus YMR125W, strain sto1, active compounds read low 1.01 | locus YMR129W, active compounds read low 1 | locus YMR205C, strain PFK2, active compounds read low 1.02 | locus YMR223W, strain ubp8, active compounds read low 1 | locus YMR231W, strain pep5, active compounds read low 0.989 | locus YMR307W, strain GAS1, active compounds read low 1.31 | locus YNL067W, strain RPL9B, active compounds read low 1.02 | locus YNL071W, strain lat1, active compounds read low 0.994 | locus YNL183C, strain NPR1, active compounds read low 0.932 | locus YNL209W, strain ssb2, active compounds read low 0.994 | locus YNL233W, strain BNI4, active compounds read low 1.06 | locus YNL248C, strain rpa49, active compounds read low 1.01 | locus YNL250W, strain rad50, active compounds read low 1.05 | locus YNL271C, strain bni1, active compounds read low 0.995 | locus YNL298W, strain CLA4, active compounds read low 0.975 | locus YNL307C, strain MCK1, active compounds read low 1.02 | locus YNL322C, strain KRE1 (second series), active compounds read low 1 | locus YNL322C, strain KRE1, active compounds read low 1.01 | locus YNR049C, strain mso1, active compounds read low 1 | locus YNR052C, strain pop2, active compounds read low 1.02 | locus YOL012C, strain htz1 1.39 | locus YOL147C, strain pex11, active compounds read low 0.994 | locus YOR001W, strain rrp6, active compounds read low 0.992 | locus YOR061W, strain CKA2, active compounds read low 1 | locus YOR069W, strain VPS5, active compounds read low 0.996 | locus YOR070C, strain gyp1, active compounds read low 0.99 | locus YOR080W, strain dia2, active compounds read low 1.01 | locus YOR083W, strain WHI5, active compounds read low 0.993 | locus YOR106W, strain vam3, active compounds read low 0.999 | locus YOR136W, strain idh2, active compounds read low 1 | locus YOR144C, strain elg1, active compounds read low 1 | locus YOR184W, strain ser1, active compounds read low 0.94 | locus YOR231W, strain MKK1, active compounds read low 1 | locus YOR265W, strain rbl2, active compounds read low 0.999 | locus YOR270C, strain vph1, active compounds read low 0.976 | locus YOR290C, strain snf2, active compounds read low 1.01 | locus YOR316C, strain cot1, active compounds read low 1.02 | locus YPL051W, strain arl3, active compounds read low 0.984 | locus YPL055C, strain LGE1, active compounds read low 1.09 | locus YPL078C, strain atp4, active compounds read low 0.995 | locus YPL106C, strain sse1, active compounds read low 1.07 | locus YPL240C, strain hsp82, active compounds read low 0.986 | locus YPL256C, strain CLN2, active compounds read low 0.972 | locus YPR119W, strain clb2, active compounds read low 0.99 | locus YPR141C, strain kar3, active compounds read low 0.998 | locus YPR163C, strain tif3, active compounds read low 1.01 | locus YPR167C, strain met16, active compounds read low 1.01 | strain wtn01, active compounds read low 0.992
